# Bioassay records deposited in PubChem by Sanford-Burnham Center for Chemical Genomics.
# A3G deaminase = APOBEC3G DNA deaminase inhibitors, primary screen, biochemical, fluorescence, single-stranded DNA substrate, uHTS; DNA dC->dU-editing enzyme APOBEC-3G (Homo sapiens), Q9HC16; recombinant A3G, ssDNA deamination FAM/TAMRA fluorescence; inhibition, % at 20 µM; 0.28% of 330,000 active;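 active means inhibition of at least 40% at 20 µM, with no more than 30% in the related APOBEC3A deaminase screen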;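 further: plate controls were DMSO wells with A3G for no effect and wells lacking A3G enzyme for full effect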
# NPR1 activator = GC-A stimulated cGMP production enhancers – HEK293 GC-A cells, cGMP TR-FRET, EC30 ANP, primary screen; 0% at EC30 ANP, 100% saturating ANP; activation, % at 10 µM; 0.14% of 370,000 active; in the data active means activation above about 40%
# NPR2 activator = human GC-B receptor activators, primary screen, HEK293 GC-B cells, cGMP TR-FRET, EC30 CNP | AID 1920062, 2024 | Atrial natriuretic peptide receptor 2 (Homo sapiens), P20594 | 0% at EC30 CNP, 100% saturating CNP | 0.11% of 370,000 active | activation, % at 10 µM;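 active means activation at 10 µM reaching about 35% in either raw or pattern-adjusted values, limit read from the data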
# PfGluPho inh = PfG6PD enzyme inhibitors, primary screen, biochemical, fluorescence intensity, uHTS; inhibition, % at 20 µM; PfGluPho enzyme, NADPH resazurin-diaphorase fluorescence; 0.78% of 350,000 active; AID 504690, 2011;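 active means inhibition reaching at least a set limit at 20 µM in the primary screen, cut at about 59% in these data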;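 further: 0% = DMSO wells with substrate and 100% = DMSO wells lacking glucose-6-phosphate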
# APOBEC3A inh = APOBEC3A ssDNA deaminase inhibitors, primary screen, selectivity assay for APOBEC3G inhibitor project, biochemical, FAM/TAMRA oligo cleavage fluorescence; 0.41% of 330,000 active; recombinant A3A, FAM/TAMRA ssDNA deamination fluorescence; inhibition, % at 20 µM;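 active means at least 40% inhibition at 20 µM here, with at most 30% in a related deaminase screen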;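 further: plate controls were A3A with DMSO for no effect and wells lacking A3A enzyme for full effect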
# Neddyl block = inhibitors of cullin neddylation, primary screen, biochemical, TR-FRET, uHTS, NAE and Ubc12; NEDD8-conjugating enzyme Ubc12 (Homo sapiens) + NEDD8-activating enzyme E1 regulatory …; inhibition, % at 25 µM; 0.58% of 360,000 active; in the data active means inhibition above about 36%
# Neddyl inh conf = blockade of NEDD8 conjugation to cullin – biochemical, TR-FRET, single concentration, confirmation | shares compounds with Neddyl block | TR-FRET cullin neddylation biochemical assay | calls only at 25 µM | 13% of 1,800 active; in the data active means inhibition above about 40%;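 further: neddylation substrate is the cullin 1 ring ligase complex with SKP2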
# * marks the source's active call; other numbers are inactive results; i = inactive; . = no result shown; + = active, no number. Shown are actives, neighbours in structure and some others; about 2% of the full set was active somewhere.
SMILES,A3G deaminase,NPR1 activator,NPR2 activator,PfGluPho inh,APOBEC3A inh,Neddyl block,Neddyl inh conf
CN(CCCOC(=O)CC1C=CCC1)C1CN(Cc2cn(Cc3ccccc3Cl)nn2)S(=O)(=O)C1 (stereo unspecified),.,2,-4,.,.,.,.
COc1ccc2oc3cc(C)[n+]([O-])c(-c4ccc(Cl)cc4)c3c2c1,4,-17,-15,2,0,42*,i
Cc1cc(-c2ccc3c(c2)COc2c4ccccc4nn2-3)on1,-9,-1,-2,9,-3,43*,i
CN(Cc1ccccc1Cl)C(=O)CN1C(=O)C2(OCCCO2)c2ccccc21,.,-1,-1,.,.,.,.
O=C(O)c1cc(NCc2ccc3c(c2)OCO3)ccc1N1CCOCC1,-1,1,-2,-7,7,43*,i
COc1ccc(N/C=C2\CCOC2=O)cc1,-5,-2,3,-1,-5,1,.
CC(=O)Nc1cc(-c2cccc(N)c2)cn2c(-c3ccc(C(C)=O)cc3)cnc12,.,6,35*,.,.,5,.
Cc1nc(C(=O)N/N=C/c2[nH]ncc2Br)cs1,-6,1,-7,3,-4,42*,i
Cc1[nH]c2ccccc2c1CCN(Cc1cccs1)C(=O)Nc1cccc2c1OCO2,.,-1,-7,.,.,.,.
C=CCN(CC=C)C(=O)c1c(OC)cccc1OC,1,1,-4,-9,2,-3,.
Cc1nc2ccc(NC(=O)c3ccc(Cl)c([N+](=O)[O-])c3)cc2s1,-5,12,2,5,-2,-28,.
CCOC(=O)c1c(-c2ccc(C)o2)csc1NC(=S)NC(=O)c1cccs1,-6,29,37*,19,-3,-3,.
COc1ccccc1-n1c(-c2ccc(NS(C)(=O)=O)cc2)n[nH]c1=S,20,2,4,29,-3,41*,i
COc1cc(/C=N/NC(=O)CCOc2ccccc2C)cc(Br)c1O,-7,-7,-5,-13,-1,43*,+
COC(=O)[C@]12C[C@H](CC(=O)NCc3cccc4ccccc34)C(=O)N(Cc3ccco3)C1=C[C@H](C(C)(C)C)O[C@@H]2C,.,-16,-18,.,.,.,.
COc1ccc([C@H]2OC(=O)C[C@H]2C(=O)N2CCCC2)cc1OC,.,3,-8,.,.,.,.
O=C(c1cccc(Oc2ccccc2)c1)N1CCC(Oc2cccnc2)CC1,.,5,-3,.,.,.,.
CCCCC(=O)OCC(=O)N1N=C(c2c[nH]c3ccccc23)C(O)C1c1ccc(OC)cc1 (stereo unspecified),13,9,-1,28,-3,45*,i
COc1cccc(CC(=O)n2nc(N)c3cc4ccc(OC)cc4nc32)c1,-11,-1,0,-8,-4,41*,i
Cc1ccc2nc(-c3ccc(NC(=O)COCC(=O)O)cc3)sc2c1,2,8,3,-38,4,45*,+
COc1cc(/C=N/Nc2nc3ccccc3[nH]2)cc(Br)c1OCC(=O)N(C)C,-6,1,-8,11,4,57*,+
Nc1ccc2oc3ccccc3c2c1,-2,1,0,1,1,42*,i
COc1cc(C(=O)NN=Cc2ccc(N(C)C)cc2)cc(OC)c1OC,.,-6,-11,-2,.,45*,+
COC(=O)c1ccc(S(=O)(=O)N2CCC(NC(=O)CCc3ccccc3)CC2)cc1,.,0,-1,.,.,.,.
O=C(N/N=C/c1ccc(-c2cccc(C(F)(F)F)c2)o1)c1ccccc1O,-5,6,-3,-17,4,51*,i
SMILES,A3G deaminase,NPR1 activator,NPR2 activator,PfGluPho inh,APOBEC3A inh,Neddyl block,Neddyl inh conf
CCOc1ccc(-c2c(C(=O)N/N=C/c3c[nH]c4ccccc34)nnn2-c2nonc2N)cc1,-2,13,-1,-8,-4,42*,i
Cc1cccc(-c2cccc3c4c([nH]c23)[C@@H]2C[C@H](N(C)C(=S)Nc3ccc(C#N)cc3)[C@H]([C@H](C)O)CN2CC4)c1,.,2,2,.,.,.,.
O=C(CCS(=O)(=O)c1ccc(Br)cc1)NCCc1ccccc1,30,-3,2,-11,25,1,.
CCCCCCn1c(N2CCCC2)nc2c1c(=O)[nH]c(=O)n2C,-1,-8,-4,-9,-1,4,.
O=S(=O)(CC1NCCc2ccccc21)NCCc1ccccc1 (stereo unspecified),.,1,0,.,.,.,.
CCCCNC(=O)C[C@H]1C[C@@]2(C(=O)OC)C(=C[C@H](C3CCCC3)O[C@@H]2C)N(CCc2ccc(OC)c(OC)c2)C1=O,.,-3,5,.,.,.,.
C#CCOCCOCCOCCNc1nc(N2CCN(C(=O)CCCCCCCCCCNC(=O)Cn3cc(CCCCCN)nn3)CC2)nc(N2CCN(C(=O)CCCCCCCCCCNC(=O)[C@H]([C@@H](C)CC)n3cc(CCCCCN)nn3)CC2)n1,-5,.,.,66*,-9,-23,.
Cc1c(NC(=O)C2CCCN(S(=O)(=O)c3cccc4ccccc34)C2)c(=O)n(-c2ccccc2)n1C (stereo unspecified),.,3,-6,.,.,.,.
Cc1cc(=O)oc2cc(OCC(=O)Nc3c(C)n(C)n(-c4ccccc4)c3=O)c(Cl)cc12,-9,5,-4,0,-2,40*,i
COc1ccccc1OCC(=O)/C=C1/N(C)c2ccccc2C1(C)C,0,-7,-3,16,-1,46*,i
COC(=O)C1=CN(c2cc(C)cc(C)c2)C=C(C(=O)OC)C1c1ccc(OC)c(O)c1,-9,-9,3,19,-1,47*,+
O=C(CSCc1ccc(Cl)cc1)N/N=C/c1c(Cl)cccc1Cl,.,-6,-4,8,.,3,.
[C-]#[N+][C@]12C(=O)[C@H](C=C(Cl)[C@@]1(C)C=C)C(C)(C)[C@H]1C(=O)N(C)c3cccc2c31,.,-3,11,.,.,.,.
CNC(=S)N/N=C/c1ccc(N(C)C)cc1,-4,-2,-3,11,-2,.,.
CCOc1ccc(NC(=O)c2cc3ccccc3cc2OC)cc1,0,-4,-8,11,3,-19,.
COC(=O)Cc1nnn2c1[C@@H](C)[C@@H](c1ccccc1Br)OC[C@@H]2c1ccccc1,.,-4,4,.,.,.,.
O=C(NCC1CCCO1)c1ccc2c3n(nc2c1)-c1ccccc1CO3 (stereo unspecified),2,-1,4,13,2,42*,i
